The list is not random: actives were taken first. Their share in the collection is about 2.4%.
WRN inhibitor: WRN helicase (human) inhibition | Q14191 | WRN helicase unwinding, fluorescent forked duplex, kinetic | Potency, µM (titrated, usually from 114 µM), most hits filed as inhibitors | actives 0.46% (n = 360,000); also: nearly all actives have a fitted effect of over 55% in size
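WRN at 20 nM final preincubated with compound 15 min at room temperature; reaction started with 100 nM fluorophore/quencher forked duplex oligonucleotide and 2 mM ATP final. Unwinding followed kinetically by red fluorescence (ex 525, em 598 nm).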
Pol eta inh: inhibitors of human DNA polymerase eta; Q9Y253; recombinant Pol eta, fluorescent DNA replication assay; Potency, µM (titrated, usually from 114 µM), hits mostly inhibitors; actives 1.2% (n = 390,000)
Target sequence (Q9Y253 whole entry, looked up): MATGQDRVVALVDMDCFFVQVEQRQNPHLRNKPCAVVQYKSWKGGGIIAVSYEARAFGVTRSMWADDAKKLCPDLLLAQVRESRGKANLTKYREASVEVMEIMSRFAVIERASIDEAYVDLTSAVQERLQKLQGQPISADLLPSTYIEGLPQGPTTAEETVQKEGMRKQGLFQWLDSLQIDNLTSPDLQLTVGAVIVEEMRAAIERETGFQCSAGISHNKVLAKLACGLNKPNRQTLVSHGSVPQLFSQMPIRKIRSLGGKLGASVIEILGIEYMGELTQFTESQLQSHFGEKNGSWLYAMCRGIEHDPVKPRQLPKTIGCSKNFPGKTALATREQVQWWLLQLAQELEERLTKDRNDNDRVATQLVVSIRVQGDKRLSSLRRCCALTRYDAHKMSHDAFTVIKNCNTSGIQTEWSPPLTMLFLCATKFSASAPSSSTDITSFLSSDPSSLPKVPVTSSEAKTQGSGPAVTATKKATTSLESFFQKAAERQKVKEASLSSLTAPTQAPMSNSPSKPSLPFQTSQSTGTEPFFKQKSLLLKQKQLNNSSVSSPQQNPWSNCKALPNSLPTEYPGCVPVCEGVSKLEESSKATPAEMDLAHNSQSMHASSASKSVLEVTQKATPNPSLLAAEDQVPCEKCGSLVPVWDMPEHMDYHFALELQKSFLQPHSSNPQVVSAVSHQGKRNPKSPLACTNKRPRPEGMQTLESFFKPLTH
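Pol eta (10 nM) was preincubated with compounds for 15 min at room temperature, after which fluorescent replication substrate (50 nM final) was added to start the reaction. Fluorescence was read kinetically at 0 and 10 min.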
POLK inh: inhibitors of human DNA polymerase kappa; purified Pol kappa, fluorescent DNA synthesis assay, 10 min; Potency, µM (titrated, usually from 107 µM), actives largely listed as inhibitors; actives 0.53% (n = 400,000)
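Kinetic fluorescence screen: compound preincubated 15 min RT with 10 nM enzyme; 50 nM substrate (final) initiates; reads at 0/10 min.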
FEN1 inh: inhibitors of human flap endonuclease 1; P39748; Recombinant FEN1 flap cleavage, fluorescence, 15 min; Potency, µM (titrated, usually from 114 µM), usual class: inhibitors; actives 0.35% (n = 390,000); AID 588795; also: nearly all actives have a fitted effect of over 65% in size
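FEN1 at 10 nM, compound pretreatment for 15 min (room temperature), 50 nM final substrate to initiate; endpoint reads at 0 and 15 min; DMSO-only plates used as vehicle background.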
Pol beta inh: inhibitors of human DNA polymerase beta. P06746. Pol beta primer extension/strand displacement, fluorescence kinetic. Potency, µM (titrated, usually from 114 µM), hits mostly inhibitors. actives 1.3% (n = 340,000). AID 485314
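10 nM enzyme + cpd, 15 min RT; start with substrate 50 nM final; read 0 min and after 10 min RT. Corrected, normalized data; 4-parameter Hill curve fit.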
POLI inh: inhibitors of human DNA polymerase iota | Potency, µM (titrated, usually from 115 µM), usual class: inhibitors | Q9UNA4 | actives 1% (n = 390,000) | Pol iota fluorescent replication assay, 10 min
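Fluorescent replication assay read twice, at 0 min and 10 min after adding 50 nM (final) substrate. Enzyme (10 nM) and compounds were first incubated 15 min at room temperature; enzyme-free buffer wells were negative controls.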
A number is an active result; n = inactive; u = inconclusive; x = no result shown; ! = not confirmed by another sample; [ ] = dose if it differs, or a comment. Calls follow the shape of the dose curve; as a rule, active = well fitted curve in the direction sought with a large enough effect; inconclusive = small, poorly fitted or top-dose-only effect, or another doubt; inactive = no such curve, though single readings can be large; an effect the other way counts as inactive or inconclusive.

SMILES	WRN inhibitor	Pol eta inh	POLK inh	FEN1 inh	Pol beta inh	POLI inh
CN1CCc2nc(N)c(C#N)c(-c3ccccc3)c2C1	n	n	n	n	n	u
O=C(N/N=C/c1c(O)n(C2CCCCC2)c(=S)[nH]c1=O)c1ccccc1	n	n	n	n	n	n
CC[C@@]1(O)C(=O)OCc2c1cc1n(c2=O)Cc2cc3c(N)cccc3nc2-1	n	22.4µM	79.4µM	u	50.1µM	u
COC[C@H]1OC(=O)c2coc3c2[C@@]1(C)C1=C(C3=O)[C@H]2CCC(=O)[C@@]2(C)C[C@H]1OC(C)=O	x	x	n[19.4 µM]	x	x	x
O=C1C[C@@H](c2ccc(O)cc2)Oc2cc(O)cc(O)c21	n	n	n	n	n	n
NCCCC[C@H](NC(=O)[C@H](Cc1ccccc1)NC(=O)[C@H](CCCN=C(N)N)NC(=O)[C@@H](N)Cc1ccc(O)cc1)C(N)=O	x	x	n[19.4 µM]	x	x	x
Cc1cc(Oc2cc(NN3CCCCC3)c([N+](=O)[O-])cc2[N+](=O)[O-])ccc1[N+](=O)[O-]	n	n	n	n	40µM	u
O=C1NC(=O)C(=Cc2cccc(OCCOc3ccccc3)c2)C(=O)N1	n	n	n	n	n	u
CC/C(=C\C=C\[C@@H]1C=C[C@@H]2CCC[C@H]2[C@@H]1C(=O)c1ccc[nH]1)[C@@H]1O[C@@H]([C@@H](C)C(=O)O)CC[C@@H]1C	n	89.1µM	u	n	u	u
CCCC[C@@H](C)[C@@H](OC(=O)C[C@@H](CC(=O)O)C(=O)O)[C@H](C[C@@H](C)C[C@H](O)CCCC[C@@H](O)C[C@H](O)[C@H](C)N)OC(=O)C[C@H](CC(=O)O)C(=O)O	x	x	n[19.4 µM]	x	x	x
COc1cccc(N2C(=O)NC(=O)/C(=C/c3ccc4c5c(cccc35)CC4)C2=O)c1	x	x	x	x	n	x
CC(C)(CO)CNC1CCCN(C2Cc3ccccc3C2)C1 (centres undefined)	n	n	n	n	n	n
Cc1ccc(C=C2C(Cl)=C(Cl)C(Cl)=C2Cl)cc1	45µM	11µM	16µM	u	4µM	2.8µM
C/C=C(\C)C(=O)OC1C(C)=C2C(C1OC(=O)CCCCC)C(C)(OC(C)=O)CC(OC(=O)CCC)C1(O)C2OC(=O)C1(C)O (centres undefined)	x	x	x	x	25.1µM	x
COP(=O)(OC)C(Nc1ccc([N+](=O)[O-])cc1)c1ccccc1 (centres undefined)	n	n	n	n	n	n
O=C1NC(=S)NC(=O)C1=Cc1c(Cl)cccc1Cl	56.2µM	n	n	n	x	n
CC(=O)O.CC(=O)O.[Cd]	x	x	10µM	x	x	x
O=C1NC(=S)NC(=O)C1=Cc1ccc(Br)s1	u	22.4µM	u	u	n	u
CC1CCCC(C)N1C(=O)CSc1nc2c(c(=O)n(C)c(=O)n2C)n1C (centres undefined)	n	n	n	n	n	n
Cc1ccc(N2C(=O)NC(=O)/C(=C\c3cn(CC(=O)O)c4ccccc34)C2=O)cc1	n[11.6 µM]	u	n	n	n	31.6µM
COP(=O)(OC)/C(C=O)=N/Nc1ccc([N+](=O)[O-])cc1	n	n	n	n	22.4µM	n
O=C(Nc1ccc2nc(SCC(=O)N3CCCc4ccccc43)sc2c1)c1cccc(F)c1	x	n	n	n	u	n
NCCCC[C@@H](N)C(=O)O	x	x	n	x	x	x
O=C(NCc1cccnc1)C1CCN(S(=O)(=O)c2cc([N+](=O)[O-])ccc2Cl)CC1	n	n	n	n	x	n
Cc1c2ccncc2c(C)c2c1[nH]c1ccccc12	n	u	u	11.9µM	3.98µM	14.1µM!
SMILES	WRN inhibitor	Pol eta inh	POLK inh	FEN1 inh	Pol beta inh	POLI inh
CN1CC[C@@]2(C)c3cc(OC(=O)Nc4ccccc4)ccc3N(C)[C@@H]12	x	x	n	x	x	x
Cc1ccccc1C(=O)Nc1cc(-c2ccc(Cl)cc2)nn1-c1ccccc1	x	n	n	n	u	n
C[C@]12CC[C@@H]3c4ccc(OC(=O)N(CCCl)CCCl)cc4CC[C@H]3[C@@H]1CC[C@@H]2O	x	x	8.9µM	x	x	x
CC1(C)C[C@H]2C=C(C=O)[C@]3(C=O)C[C@]3(C)[C@H]2C1	n	n	u	n	20µM	45µM
CCCCN1C(=O)/C(=C/c2ccc(N3CCCCCC3)cc2)C(=O)NC1=S	x	x	x	x	n	x
O=C(O)Cn1cc(/C=C2\C(=O)NC(=O)N(c3ccc(Cl)cc3)C2=O)c2ccccc21	u	u	n	u	n	u
O=C1NC(=O)C(=Cc2csc3ccccc23)C(=O)N1	n	n	n	u	n	u
Oc1c(Cl)cc(Cl)cc1CN1CCN(Cc2ccccc2)CC1	n	n	n	n	n	31.6µM
CN1CCN(c2ccc([N+](=O)[O-])c3no[n+]([O-])c23)CC1	n	89.1µM	n	u	n	17.8µM
COc1ccc(N2C(=O)NC(=O)/C(=C/c3cccc(OC(=O)c4cccs4)c3)C2=O)cc1Cl	u	n	n	n	n	n
Cc1ccc2c(c1)N(N=O)CCC2	n	89.1µM	n	n	n	n
O=C1NC(=O)C(Sc2ccccc2[N+](=O)[O-])C(=O)N1	u	n	n	n	n	10µM
NNc1n[nH]c(=S)n1N	n	n	n	n	n	15.8µM
CCN1C(=O)C(=Cc2ccc(C)s2)C(=O)N(CC)C1=S	u	25.1µM	n	n	u	n
CCC(C)C(=O)OC1C(O)C2C(CN3CC(C)CCC3[C@]2(C)O)C2C[C@]34O[C@@]5(O)C(OC(=O)C(C)(O)CC)CCC3(C)C5C(OC(C)=O)C(OC(C)=O)C4[C@@]21O (some centres undefined)	x	x	n	x	x	x
Cc1c(OC(=O)N(C)C)ccc2c1O/C(=C\c1ccco1)C2=O	n	n	n	n	50.1µM	n
CC/C(CC(c1ccccc1)c1c(O)c2ccccc2oc1=O)=N\NC(N)=S (centres undefined)	n	28µM	u	n	u	u
CCON=O	x	x	n[19.4 µM]	x	x	x
O=c1[nH]c(=O)n(Cc2ccco2)c(O)c1/C=N/N1CCCCCC1	n	n	n	n	n	n
Cc1cc(/C=C2\C(=O)NC(=O)N(c3ccc(F)cc3)C2=O)c(C)n1-c1ccc(C(=O)O)cc1	n[11.6 µM]	u	n	n	n	u
COC[C@H]1OC(=O)c2coc3c2[C@@]1(C)C1=C(C3=O)[C@@H]2CCC(=O)[C@@]2(C)C[C@H]1OC(C)=O	u	n	n	n	x	89µM
N#CC1=C(N)Oc2n[nH]c(-c3cccs3)c2C1c1ccsc1 (centres undefined)	u	u	n	n	u	n
CNc1ccc2oc(C[C@@H]3OC4(CC[C@@H]3C)O[C@H]([C@@H](C)C(=O)c3ccc[nH]3)[C@H](C)C[C@H]4C)nc2c1C(=O)O (some centres undefined)	x	x	n[19.4 µM]	x	x	x
C=CCn1c(O)c(C=NCCCn2ccnc2)c(=O)[nH]c1=O	n	n	n	n	0.316µM	n

Compound activity as filed in PubChem BioAssay.
